Assay results reported in PubChem BioAssay (NCATS).
Several values for one entry are separate records, joined by “and”; a condition that tells them apart may be missing. Equal values may be shown once. Unmarked numbers belong to inactive results. Inconclusive results are not listed. Entries that show only a call come without a potency. Activity calls are given as the source filed them. Unless noted, calls follow the shape of the dose curve; as a rule, active = well fitted curve in the direction sought with a large enough effect; inconclusive = small, poorly fitted or top-dose-only effect, or another doubt; inactive = no such curve, though single readings can be large; an effect the other way counts as inactive or inconclusive.

Key:
[1] = molecular target: Cytochrome P450 1A2 (Homo sapiens) (UniProt P05177); assay: p450-cyp1a2 (AID 410; calls by dose curve; also: potency is read from the fitted curve at half-maximal effect)
Sequence of Cytochrome P450 1A2 (Homo sapiens) (P05177 whole entry, looked up): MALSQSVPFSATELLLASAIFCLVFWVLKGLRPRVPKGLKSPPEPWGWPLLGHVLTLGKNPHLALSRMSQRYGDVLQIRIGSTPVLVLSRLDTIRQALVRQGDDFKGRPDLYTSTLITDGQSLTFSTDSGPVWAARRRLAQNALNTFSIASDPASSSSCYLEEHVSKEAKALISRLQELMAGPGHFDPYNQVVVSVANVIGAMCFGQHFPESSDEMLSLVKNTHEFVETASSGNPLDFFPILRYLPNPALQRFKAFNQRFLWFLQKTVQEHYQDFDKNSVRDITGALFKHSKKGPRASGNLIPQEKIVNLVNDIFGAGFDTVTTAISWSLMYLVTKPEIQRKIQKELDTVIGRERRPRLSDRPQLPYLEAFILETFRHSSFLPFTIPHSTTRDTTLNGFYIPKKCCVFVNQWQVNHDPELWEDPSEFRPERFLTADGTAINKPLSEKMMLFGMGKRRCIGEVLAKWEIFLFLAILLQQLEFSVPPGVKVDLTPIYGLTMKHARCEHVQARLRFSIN
Outline: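 Luminescent readout of luciferin formed from Luciferin-ME by human CYP1A2; data normalized against complete inhibition by 57 uM furafylline. Enzyme 20nM, substrate 100uM at Km, 100mM KPO4 buffer, 60 min reaction at room temperature.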

[2] = molecular target: Glucocorticoid receptor (Homo sapiens) (UniProt P04150); assay: GR-GFP Redistribution (AID 450;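 active = compounds whose dose series gives a full or clear partial fitted curve of increased nuclear translocation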; also: potency is read from the fitted curve at half-maximal effect); conditions: U2OS GR-GFP nuclear translocation, laser cytometry, 2 h
Sequence of Glucocorticoid receptor (Homo sapiens) (P04150 whole entry, looked up): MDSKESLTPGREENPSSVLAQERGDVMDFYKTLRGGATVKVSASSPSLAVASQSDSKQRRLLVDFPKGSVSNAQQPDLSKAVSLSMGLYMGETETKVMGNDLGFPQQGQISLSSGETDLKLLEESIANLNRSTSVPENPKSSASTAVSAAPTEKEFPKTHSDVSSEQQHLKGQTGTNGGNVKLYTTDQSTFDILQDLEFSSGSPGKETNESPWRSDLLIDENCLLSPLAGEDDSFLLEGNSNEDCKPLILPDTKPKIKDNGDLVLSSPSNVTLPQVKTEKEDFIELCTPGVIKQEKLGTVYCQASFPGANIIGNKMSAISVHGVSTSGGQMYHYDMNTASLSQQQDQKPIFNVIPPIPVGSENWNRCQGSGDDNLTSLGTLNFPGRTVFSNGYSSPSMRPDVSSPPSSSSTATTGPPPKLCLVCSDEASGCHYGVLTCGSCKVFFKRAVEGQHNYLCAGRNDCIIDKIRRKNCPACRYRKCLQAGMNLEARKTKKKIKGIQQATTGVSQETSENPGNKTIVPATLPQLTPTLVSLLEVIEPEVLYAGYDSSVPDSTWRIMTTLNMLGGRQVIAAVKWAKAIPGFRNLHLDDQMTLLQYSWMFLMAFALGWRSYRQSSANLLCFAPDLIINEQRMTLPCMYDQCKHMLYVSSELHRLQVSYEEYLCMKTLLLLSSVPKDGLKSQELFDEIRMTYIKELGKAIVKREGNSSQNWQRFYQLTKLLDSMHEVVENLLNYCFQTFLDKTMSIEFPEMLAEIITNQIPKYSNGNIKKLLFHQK

[3] = molecular target: 3',5'-cyclic-AMP phosphodiesterase 4B (Homo sapiens) (UniProt Q07343); assay: qHTS Assay for Inhibitors of PDE-IV (AID 607; active = well fitted activation curve with a large enough effect in the main read-out, with a control signal flat, not every such curve was filed as active)
Sequence of 3',5'-cyclic-AMP phosphodiesterase 4B (Homo sapiens) (Q07343 whole entry, looked up): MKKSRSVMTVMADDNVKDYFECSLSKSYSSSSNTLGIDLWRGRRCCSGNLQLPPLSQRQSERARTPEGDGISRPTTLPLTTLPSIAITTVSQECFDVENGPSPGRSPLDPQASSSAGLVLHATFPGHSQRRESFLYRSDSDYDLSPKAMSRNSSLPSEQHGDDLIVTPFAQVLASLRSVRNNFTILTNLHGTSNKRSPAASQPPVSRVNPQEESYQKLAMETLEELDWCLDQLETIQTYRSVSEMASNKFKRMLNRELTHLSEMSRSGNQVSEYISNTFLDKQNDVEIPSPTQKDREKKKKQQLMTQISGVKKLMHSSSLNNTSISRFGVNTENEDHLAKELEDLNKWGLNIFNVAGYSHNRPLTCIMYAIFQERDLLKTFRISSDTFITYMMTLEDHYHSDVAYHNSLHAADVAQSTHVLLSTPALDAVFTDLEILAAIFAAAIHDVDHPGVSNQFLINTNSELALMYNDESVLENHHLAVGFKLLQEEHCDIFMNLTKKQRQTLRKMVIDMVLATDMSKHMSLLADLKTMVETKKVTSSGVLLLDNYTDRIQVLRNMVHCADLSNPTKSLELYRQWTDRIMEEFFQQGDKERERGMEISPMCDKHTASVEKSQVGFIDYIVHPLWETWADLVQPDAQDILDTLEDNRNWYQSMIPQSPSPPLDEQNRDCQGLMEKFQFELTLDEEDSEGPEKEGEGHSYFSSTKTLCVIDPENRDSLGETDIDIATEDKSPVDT
Outline: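 Cell-based read-out of cAMP via a modified cyclic nucleotide-gated channel and membrane potential dye (535/590 nm) in HEK293 cells expressing PDE4 endogenously. Compounds tested up to 22.9 uM final; 100 uM RO 20-1724 reference.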

[4] = molecular target: Cytochrome P450 3A4 (Homo sapiens) (UniProt P08684); assay: qHTS Assay for Inhibitors and Substrates of Cytochrome P450 3A4 (AID 884); also: nearly all actives have a fitted effect of over 50% in size
Sequence of Cytochrome P450 3A4 (Homo sapiens) (P08684 whole entry, looked up): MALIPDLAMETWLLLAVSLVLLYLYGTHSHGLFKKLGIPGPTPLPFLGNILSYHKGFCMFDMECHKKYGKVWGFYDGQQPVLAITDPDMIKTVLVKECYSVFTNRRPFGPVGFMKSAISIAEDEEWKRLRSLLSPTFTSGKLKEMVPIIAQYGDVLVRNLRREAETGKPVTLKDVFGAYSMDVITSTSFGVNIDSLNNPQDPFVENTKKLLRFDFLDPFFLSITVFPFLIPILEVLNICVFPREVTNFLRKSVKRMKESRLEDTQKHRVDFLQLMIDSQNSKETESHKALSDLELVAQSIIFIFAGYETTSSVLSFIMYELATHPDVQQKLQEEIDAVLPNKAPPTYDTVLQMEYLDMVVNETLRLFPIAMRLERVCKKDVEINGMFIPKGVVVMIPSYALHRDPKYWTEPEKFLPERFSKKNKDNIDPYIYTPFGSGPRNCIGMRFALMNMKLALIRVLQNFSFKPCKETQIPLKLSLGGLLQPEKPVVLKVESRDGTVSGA
Outline: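 20 nM human CYP3A4 with 25 uM Luciferin-PPXE (at KM) in 200 mM KPO4, preincubated 10 min with compound; NADPH regeneration started a 60 min RT reaction. Luciferin detected by luminescence, normalized to 57 uM ketoconazole as full inhibition.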

[5] = molecular target: Cytochrome P450 2D6 (Homo sapiens) (UniProt P10635); assay: qHTS Assay for Inhibitors and Substrates of Cytochrome P450 2D6 (AID 891); also: nearly all actives have a fitted effect of over 60% in size; also: potency is read from the fitted curve at half-maximal effect;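 as to activity change, negative = inhibition: luciferin methyl ether substrate demethylated by CYP2D6 with NADPH regeneration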
Sequence of Cytochrome P450 2D6 (Homo sapiens) (P10635 whole entry, looked up): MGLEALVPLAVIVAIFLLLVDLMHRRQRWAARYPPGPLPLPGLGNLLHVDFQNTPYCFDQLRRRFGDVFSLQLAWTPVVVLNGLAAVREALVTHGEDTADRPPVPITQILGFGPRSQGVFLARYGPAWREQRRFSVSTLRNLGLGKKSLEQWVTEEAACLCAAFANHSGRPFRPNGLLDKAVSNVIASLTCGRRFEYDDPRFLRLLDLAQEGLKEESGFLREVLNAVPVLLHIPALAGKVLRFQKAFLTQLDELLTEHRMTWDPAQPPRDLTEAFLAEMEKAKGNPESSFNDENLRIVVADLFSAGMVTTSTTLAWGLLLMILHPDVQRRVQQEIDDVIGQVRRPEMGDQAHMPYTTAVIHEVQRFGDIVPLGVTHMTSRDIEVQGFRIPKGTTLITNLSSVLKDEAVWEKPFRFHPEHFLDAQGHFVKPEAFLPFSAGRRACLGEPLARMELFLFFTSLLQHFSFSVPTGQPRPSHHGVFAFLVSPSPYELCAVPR
Outline: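 Human CYP2D6 (5 nM) with 30 uM Luciferin-ME EGE (at Km) in 100 mM KPO4, compound preincubated 10 min, then NADPH regeneration system for 60 min at room temperature. Luciferin read by luminescence; normalized to 1.43 uM quinidine.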

[6] = molecular target: DNA dC->dU-editing enzyme APOBEC-3G (Homo sapiens) (UniProt Q9HC16); assay: qHTS for inhibitors of Vif-A3G interactions: Validation (AID 588379)
Sequence of DNA dC->dU-editing enzyme APOBEC-3G (Homo sapiens) (Q9HC16 whole entry, looked up): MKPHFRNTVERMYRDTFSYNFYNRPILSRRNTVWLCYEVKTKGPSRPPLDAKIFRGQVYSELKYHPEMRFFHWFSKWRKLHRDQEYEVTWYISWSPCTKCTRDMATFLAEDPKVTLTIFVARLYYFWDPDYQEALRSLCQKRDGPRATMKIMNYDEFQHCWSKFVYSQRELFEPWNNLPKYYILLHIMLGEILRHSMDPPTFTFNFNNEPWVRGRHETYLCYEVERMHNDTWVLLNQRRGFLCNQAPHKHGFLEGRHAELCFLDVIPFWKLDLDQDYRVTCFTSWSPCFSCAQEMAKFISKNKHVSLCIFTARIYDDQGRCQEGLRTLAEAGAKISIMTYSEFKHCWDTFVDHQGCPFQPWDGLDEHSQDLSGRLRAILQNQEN
Outline: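 HeLa cells stably expressing Vif and A3G-eYFP, 700 cells/well, incubated overnight at 37 deg C, then exposed to compound overnight at 37 deg C. Inhibition of Vif-mediated degradation read as increased yellow fluorescence (Ex 488/Em 500-530) by laser-scanning cytometry.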

[7] = NFAT Signaling Pathway (AID 444; active = well fitted curve in either direction with a large enough effect, not every such curve was filed as active;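 also: carbachol stimulus at about its EC50 of 1 µM final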); conditions: Jurkat NFAT-bla M1, carbachol, beta-lactamase ratio, 5 h; at 17.2 µM (top of the series) unless noted
Outline: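 Jurkat cells with NFAT-driven β-lactamase reporter and co-expressed M1 receptor, stimulated with carbachol (final 1 uM, ~EC50), compound titration, 5 h at 37 °C. CCF4 loaded 1 h at RT; 460/530 nm ratio gave %activity and AC50.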

[8] = Stat Signaling Pathway (AID 446; active = well fitted curve in either direction with a large enough effect, not every such curve was filed as active;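 also: ME-180 cervical cancer cells given 40 pM IL-6 alongside compound; SIE-controlled beta-lactamase reporter measured as 460/530 nm FRET emission ratio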)
Outline: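 Reporter line: ME-180 cervical carcinoma, SIE-beta-lactamase. Treatment: compound with 40 pM IL-6, 5 hrs, 37 C, in low-serum OPTI-MEM with 10 mM HEPES pH 7.3. Detection: 460/530 nm fluorescence.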

[9] = S16 Schwann cell PMP22 intronic element beta-lactamase assay (AID 624044; calls by dose curve; also: nearly all actives have a fitted effect of over 15% in size)
Outline: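 Rat S16 Schwann cells with beta-Lac driven by a PMP22 intronic element, compound-treated 24 h at 37 °C. LiveBLAzer FRET B/G read: 460 nm normalized to potassium clavulanate vs DMSO; 535 nm FRET as viability; concentration-effect curves classified.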

7G8 = assay: qHTS profiling for inhibitors of Plasmodium falciparum proliferation (AID 504749); also: nearly all actives have a fitted effect of over 60% in size; also: potency is read from the fitted curve at half-maximal effect; conditions: P. falciparum in erythrocytes, SYBR Green DNA, 72 h; series mostly up to 12.8 µM
Outline: (§1)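 P. falciparum-infected erythrocytes (0.3% parasitemia, 2.5% hematocrit) incubated with compound 72 h at 37 C, 5% CO2. Parasite DNA detected by SYBR Green after lysis, overnight at room temperature; normalised to 0.29 uM artemisinin and DMSO.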

CP215 = assay: as above; conditions: P. falciparum in erythrocytes, SYBR Green DNA, 72 h; series mostly up to 12.8 µM
Outline: as §1

DIV14 = assay: as above; conditions: P. falciparum in erythrocytes, SYBR Green DNA, 72 h; series mostly up to 12.8 µM
Outline: as §1

DIV17 = assay: as above; conditions: P. falciparum in erythrocytes, SYBR Green DNA, 72 h; series mostly up to 12.8 µM
Outline: as §1

GB4 = assay: as above; conditions: P. falciparum in erythrocytes, SYBR Green DNA, 72 h; series mostly up to 12.8 µM
Outline: as §1

ICS = assay: as above; conditions: P. falciparum in erythrocytes, SYBR Green DNA, 72 h; series mostly up to 12.8 µM
Outline: as §1

W2 = assay: as above; conditions: P. falciparum in erythrocytes, SYBR Green DNA, 72 h; series mostly up to 12.8 µM
Outline: as §1

[10] = molecular target: Cytochrome P450 3A4 (Homo sapiens) (UniProt P08684); assay: qHTS Assay for Activators of Cytochrome P450 3A4 (AID 885); also: nearly all actives have a fitted effect of over 65% in size
Outline: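 Signal was normalized against complete inhibition by 57 uM ketoconazole. The reaction used 20nM CYP3A4 with 25uM Luciferin-PPXE, 10-min compound preincubation and a 60-min NADPH-supported step at RT.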

DFO2036 = assay: qHTS profiling for inhibitors of Plasmodium falciparum proliferation (AID 504749); also: nearly all actives have a fitted effect of over 60% in size; also: potency is read from the fitted curve at half-maximal effect; conditions: P. falciparum in erythrocytes, SYBR Green DNA, 72 h; series mostly up to 12.8 µM
Outline: as §1

For Cc1cc2ccc(=O)oc2cc1OC[C@@H](O)C(C)(C)O, the Potency [1] was 39.8 µM (active), the Potency [2] was over 46 µM and the outcome [3] was “inactive”. The Potency [4] was “inactive”, the Potency [5] was “inactive” and the outcome [6] was “inactive”.
In the case of CNC[C@H](O)[C@H](O)[C@H](O)[C@H](O)CO, the Potency [1] is reported as “inactive”, the activity change, negative = inhibition [7] is reported as 3.99% and the outcome [8] is reported as “inactive”. The outcome [3] was “inactive”.
For C[C@@H]1O[C@H](O[C@@H]2\C=C/C=C\C=C/C=C\C[C@H](C)OC(=O)/C=C\[C@H]3O[C@@H]3C[C@H](O)C[C@]3(O)C[C@@H](O)[C@@H](C(=O)O)[C@H](C2)O3)[C@@H](O)[C@H](N)[C@@H]1O (stereo in doubt), the activity change, negative = inhibition [7] was -3.9%, the outcome [8] was “inactive” and the Potency [2] was over 20.6 µM. For the same compound, the outcome [3] was “inactive”, the Potency [9] was “inactive” and the Potency (7G8) was “inactive”. The Potency (CP215) was “inactive”, the Potency (DIV14) was “inactive” and the Potency (DIV17) was “inactive”. The Potency (GB4) was “inactive”, the Potency (ICS) was “inactive” and the Potency (W2) was “inactive”.
With COc1cc(N[C@@H](C)CCCN)c2ncccc2c1 the outcome [8] was “inactive”, the outcome [3] was “inactive” and the Potency [10] was “inactive”. For the same compound, the Potency (7G8) was 0.316 µM (active), the Potency (CP215) was 3.61 µM (active) and the Potency (DFO2036) was 3.55 µM (active). The Potency (DIV14) was 0.572 µM (active), the Potency (DIV17) was 0.642 µM (active) and the Potency (GB4) was 0.809 µM (active). For the same compound, the Potency (ICS) was 0.708 µM (active) and the Potency (W2) was 2.03 µM (active).
With CC[C@H](C(=O)[C@H](C)[C@H](O)[C@H](C)CCc1ccc(C)c(O)c1C(=O)O)[C@H]1O[C@](CC)([C@@H]2CC[C@@](O)(CC)[C@H](C)O2)C[C@H]1C the Potency [1] was “inactive”, the outcome [3] was “inactive” and the Potency [10] was “inactive”.
In the case of C[C@@](N)(C(=O)O)c1cccc(CC(=O)O)c1, the outcome [3] is reported as “inactive” and the outcome [6] is reported as “inactive”.
With Cc1ncc([N+](=O)[O-])n1C[C@H](O)CCl the activity change, negative = inhibition [7] was -7.59%, the outcome [8] was “inactive” and the Potency (7G8) was “inactive”. The Potency (CP215) was “inactive”, the Potency (DFO2036) was “inactive” and the Potency (DIV14) was “inactive”. For the same compound, the Potency (DIV17) was “inactive”, the Potency (GB4) was “inactive” and the Potency (ICS) was “inactive”. The Potency (W2) was “inactive”.
For CC(=O)S[C@H]1CC2=CC(=O)CC[C@@]2(C)[C@H]2CC[C@@]3(C)[C@H](CC[C@]34CCC(=O)O4)[C@@H]12, the activity change, negative = inhibition [7] was -8.69%, the outcome [8] was “inactive” and the Potency [2] was 2.45 µM (active). For the same compound, the outcome [3] was “inactive”.
With CCC(C)(C)C(=O)O[C@@H]1C[C@H](C)C=C2C=C[C@H](C)[C@@H](CC[C@H]3C[C@@H](O)CC(=O)O3)[C@H]21 the activity change, negative = inhibition [7] was 7.6%, the outcome [8] was “inactive” and the Potency [2] was over 20.6 µM. For the same compound, the Potency (CP215) was “inactive”, the Potency (DFO2036) was “inactive” and the Potency (DIV14) was “inactive”. For the same compound, the Potency (DIV17) was “inactive”.
With O[C@@](CCN1CCCC1)(c1ccccc1)C1CCCCC1 the activity change, negative = inhibition [7] was -61.1% (active), the outcome [8] was “inactive” and the Potency [2] was over 20.6 µM. The Potency [9] was “inactive”, the Potency (7G8) was 4.47 µM (active) and the Potency (DFO2036) was “inactive”. For the same compound, the Potency (DIV14) was 2.87 µM (active), the Potency (DIV17) was 3.22 µM (active) and the Potency (GB4) was “inactive”. For the same compound, the Potency (W2) was 0.455 µM (active).
For CCN[C@@H]1C[C@H](N)[C@H](O[C@H]2OC(CN)=CC[C@H]2N)[C@@H](O)[C@H]1O[C@H]1OC[C@@](C)(O)[C@@H](NC)[C@@H]1O, the activity change, negative = inhibition [7] was -14.4%, the outcome [8] was “inactive” and the outcome [3] was “inactive”. For the same compound, the Potency [9] was “inactive”, the Potency (7G8) was “inactive” and the Potency (CP215) was “inactive”. For the same compound, the Potency (DFO2036) was “inactive”, the Potency (DIV14) was “inactive” and the Potency (DIV17) was “inactive”. The Potency (GB4) was “inactive”, the Potency (ICS) was “inactive” and the Potency (W2) was “inactive”.
In the case of CCN(CC)CCOC(=O)[C@@H](Cc1cccc2ccccc12)C[C@@H]1CCCO1, the outcome [8] is reported as “inactive”, the Potency [9] is reported as “inactive” and the Potency (CP215) is reported as “inactive”. The Potency (GB4) was “inactive”, the Potency (ICS) was “inactive” and the Potency (W2) was 2.28 µM (active).
For c1ccc2c(c1)CCC[C@@H]2C1=NCCN1, the activity change, negative = inhibition [7] was 4.55%, the outcome [8] was “inactive” and the Potency (7G8) was “inactive”. For the same compound, the Potency (CP215) was “inactive”, the Potency (DFO2036) was “inactive” and the Potency (DIV14) was “inactive”. For the same compound, the Potency (DIV17) was “inactive”, the Potency (GB4) was “inactive” and the Potency (ICS) was “inactive”. For the same compound, the Potency (W2) was “inactive”.
For COc1ccccc1OC[C@H](O)CO, the activity change, negative = inhibition [7] was -3.75%, the outcome [8] was “inactive” and the Potency (7G8) was “inactive”. The Potency (CP215) was “inactive”, the Potency (DIV14) was “inactive” and the Potency (DIV17) was “inactive”. The Potency (GB4) was “inactive”, the Potency (ICS) was “inactive” and the Potency (W2) was “inactive”.
For Nc1nc(=S)c2ncn([C@H]3O[C@@H](CO)[C@@H](O)[C@@H]3O)c2[nH]1, the outcome [8] was “inactive”, the Potency [2] was over 20.6 µM and the outcome [3] was “inactive”.
In the case of CC(=O)O[C@H]1C[C@H]2CC[C@@H]3[C@@H](CC[C@]4(C)[C@H](OC(C)=O)[C@H]([N+]5(C)CCCCC5)C[C@@H]34)[C@]2(C)C[C@H]1[N+]1(C)CCCCC1, the outcome [8] is reported as “inactive”, the Potency [2] is reported as over 20.6 µM and the outcome [3] is reported as “inactive”.
For C1CCN2C[C@@H]3C[C@@H](CN4CCCC[C@H]34)[C@H]2C1, the activity change, negative = inhibition [7] was -16.7%, the outcome [8] was “inactive” and the Potency [2] was > 20.6 µM and > 46 µM. The outcome [3] was “inactive”, the Potency (7G8) was “inactive” and the Potency (DIV14) was “inactive”. For the same compound, the Potency (DIV17) was “inactive”, the Potency (GB4) was “inactive” and the Potency (ICS) was “inactive”.
With C[C@@H](CN1c2ccccc2Sc2ccccc21)N(C)C the outcome [8] was “inactive”, the outcome [3] was “inactive” and the Potency [5] was 2 µM (active) and 316 nM (active).
For CC(C)(C)NC(=O)[C@@H]1C[C@H]2CCCC[C@@H]2CN1C[C@H](O)[C@H](Cc1ccccc1)NC(=O)[C@@H](CC(N)=O)NC(=O)c1ccc2ccccc2n1, the activity change, negative = inhibition [7] was -14.7%, the outcome [8] was “inactive” and the Potency [2] was over 20.6 µM. The outcome [3] was “inactive”.
